Screening data from PubChem BioAssay.
An excerpt weighted towards active compounds, which were near 1.9% of everything screened.
Measles CPE = protection of cells from measles virus; Measles virus-infected cells, CPE protection, absorbance; protection (pct of control), % at 4 µM; 140,000 compounds, 1.5% hits; AID 841; in the data active = protection mostly above about 24%, no sharp cut-off; inactive = mostly below about 26%
F-actin modifier = modifiers of cytoskeleton assembly; inhibition, % at 2 µM; HUVEC TNFa F-actin phalloidin imaging, high content; 91,000 compounds, 0.18% hits;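 active = inhibition above the batch mean plus 3 SD and confirmed as a hit by visual image inspection, cut at about 30% in these data, passing the limit was not always enough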
Candida biofilm = kills Candida albicans biofilms; C. albicans biofilm + clotrimazole, Alamar Blue; inhibition, % at 6 µM; 85,000 compounds, 0.14% hits;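 active = inhibition above 20%; inactive = inhibition below 20%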;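 note: preformed 24 hr biofilms exposed to compound for 48 hr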
sEH inh = soluble epoxide hydrolase (human) inhibition; inhibition, % at 2 µM; AID 707; recombinant human sEH enzymatic activity assay; 91,000 compounds, 0.34% hits; P34913; in the data active = inhibition above about 80%
Target sequence (P34913 whole entry, looked up): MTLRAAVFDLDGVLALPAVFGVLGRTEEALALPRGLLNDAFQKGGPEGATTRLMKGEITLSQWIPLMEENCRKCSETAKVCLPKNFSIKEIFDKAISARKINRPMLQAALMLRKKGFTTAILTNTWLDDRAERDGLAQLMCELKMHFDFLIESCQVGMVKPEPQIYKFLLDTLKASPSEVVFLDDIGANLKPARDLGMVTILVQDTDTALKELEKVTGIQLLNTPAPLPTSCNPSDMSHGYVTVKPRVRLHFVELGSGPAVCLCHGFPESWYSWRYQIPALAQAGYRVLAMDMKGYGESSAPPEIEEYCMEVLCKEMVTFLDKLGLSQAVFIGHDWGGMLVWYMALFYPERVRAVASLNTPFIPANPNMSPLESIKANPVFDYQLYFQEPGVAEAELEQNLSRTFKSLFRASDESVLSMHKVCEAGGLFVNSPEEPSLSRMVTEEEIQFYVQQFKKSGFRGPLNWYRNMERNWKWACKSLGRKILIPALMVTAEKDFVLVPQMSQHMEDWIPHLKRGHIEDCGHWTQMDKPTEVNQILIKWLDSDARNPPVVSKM
sEH act = increases human soluble epoxide hydrolase activity | P34913 | purified human sEH enzymatic activity, activator screen | activation, % at 2 µM | 91,000 compounds, 0.04% hits | AID 717; in the data active = activation above about 37%
Numbers stand for hits.

Screening CON1C(=O)C(=O)N(OC)C2CCCCCC21 (stereo unspecified) returned Measles CPE 44.7.
`CCCCC(=O)Nc1ccc2oc(-c3ccncc3)nc2c1` gave Measles CPE inactive, F-actin modifier inactive, Candida biofilm inactive, sEH inh inactive and sEH act inactive.
For O=C(COC(=O)c1cc(S(=O)(=O)N2CCOCC2)ccc1O)NCCc1ccccc1 the results were Measles CPE 39.1, F-actin modifier inactive, Candida biofilm inactive, sEH inh inactive and sEH act inactive.
O=C(CN1C(=O)S/C(=C/c2cc(Br)cs2)C1=O)N1CCOCC1 was read as Measles CPE inactive.
Screening Cc1ccc(-n2nnnc2/C=C\Nc2cc(C)on2)cc1 returned Measles CPE inactive.
Screening COc1ccc(/C=N/NC(=O)CN2CCSCC2)c(OC)c1 returned Measles CPE inactive.
For OC1(c2ccccc2F)CCN(Cc2nnc(-c3ccccc3)o2)CC1 the results were Measles CPE 81, F-actin modifier inactive, Candida biofilm inactive, sEH inh inactive and sEH act inactive.
For c1ccc(-c2nc(NCC3CCCO3)c3oc4ccccc4c3n2)cc1 (stereo unspecified) the results were Measles CPE 80, F-actin modifier inactive, Candida biofilm inactive, sEH inh inactive and sEH act inactive.
O=Cc1cc([N+](=O)[O-])ccc1N1CCOCC1 was read as Measles CPE 33.
For COc1ccc(NC(=O)N(Cc2ccc3c(c2)OCO3)C2CC(=O)N(c3ccc(OC)cc3)C2=O)cc1 (stereo unspecified) the results were Measles CPE inactive, F-actin modifier 31.8, Candida biofilm inactive, sEH inh inactive and sEH act inactive.
`CCOc1cc(C(=O)OCC(=O)c2c(C)[nH]c3ccccc23)ccc1OCC(=O)N1CCOCC1` gave Measles CPE inactive, F-actin modifier 50, sEH inh inactive and sEH act inactive.
CCN1CCN(Cc2c(OC)ccc3ccccc23)CC1 was read as Measles CPE inactive, F-actin modifier inactive, Candida biofilm inactive, sEH inh inactive and sEH act inactive.
For Cc1cc(/C=N/n2cnnc2)c(C)n1-c1ccc(OCc2ccccc2F)cc1 the results were Measles CPE inactive, F-actin modifier inactive, Candida biofilm inactive, sEH inh inactive and sEH act inactive.
For Cc1cc(C)nc(N2CCCC(C(=O)NCCc3ccccc3F)C2)n1 (stereo unspecified) the results were Measles CPE 43.3, F-actin modifier inactive, Candida biofilm inactive, sEH inh inactive and sEH act inactive.
For CC(=O)Nc1ccc(S(=O)(=O)NCc2csc(C)n2)cc1 the results were Measles CPE inactive, F-actin modifier inactive, Candida biofilm inactive, sEH inh inactive and sEH act inactive.
For Cc1c(CCO)c(=O)n(-c2ccccc2)n1S(=O)(=O)c1ccc(Cl)cc1 the results were Measles CPE inactive, F-actin modifier 31, Candida biofilm inactive, sEH inh inactive and sEH act inactive.
Screening COc1ccccc1Nc1nc2nonc2nc1N1CCC(C)CC1 returned Measles CPE 78.4.
Cc1ccc2[nH]c3c(N4CCOCC4)ncnc3c2c1 was read as Measles CPE inactive, F-actin modifier inactive, Candida biofilm inactive, sEH inh inactive and sEH act inactive.
O=C(COC(=O)c1ccc(S(=O)(=O)NCc2ccco2)cc1)NC1CCCCCC1 was read as Measles CPE inactive, F-actin modifier inactive, sEH inh 90 and sEH act inactive.
`O=C(Nc1nc(-c2cccs2)cs1)c1ccc(Cl)cc1` gave Measles CPE 49.0, F-actin modifier inactive, Candida biofilm inactive, sEH inh inactive and sEH act inactive.
`CC1=C(C(N)=O)C(c2ccncc2)n2nc(-c3ccccc3Cl)nc2N1` (stereo unspecified) gave Measles CPE inactive, F-actin modifier inactive, Candida biofilm 21, sEH inh inactive and sEH act inactive.
For Cc1nc2ncnn2c(C)c1CCC(=O)N1CCc2ccccc21 the results were Measles CPE 40 and Candida biofilm inactive.
`Cc1cc(C(=O)Nc2c(C)nn(Cc3c(Cl)cccc3Cl)c2C)no1` gave Measles CPE inactive, F-actin modifier inactive, Candida biofilm inactive, sEH inh inactive and sEH act inactive.
Screening COc1ccc(C2=NC(c3ccccc3)CO2)cc1 (stereo unspecified) returned Measles CPE inactive.
Screening O=C(NCC(c1cccs1)N1CCOCC1)c1ccccc1NS(=O)(=O)c1ccc(Cl)c([N+](=O)[O-])c1 (stereo unspecified) returned Measles CPE inactive.
COC(=O)c1[nH]c2cc(OC)ccc2c1NC(=O)CN1CCC(C(N)=O)(N2CCCCC2)CC1 was read as Measles CPE inactive, F-actin modifier 55, sEH inh inactive and sEH act inactive.
`CCC(C)NC(=O)c1cc(CC(C)C)on1` (stereo unspecified) gave Measles CPE 54, F-actin modifier inactive, Candida biofilm inactive, sEH inh inactive and sEH act inactive.
